# Assay outcomes from PubChem BioAssay.
# Shown are actives, neighbours in structure and some others; about 4.3% of the full set was active somewhere.
# CHOP inhibitor: blocks CHOP induction under ER stress; CHO-K1 CHOP-promoter luciferase, tunicamycin-induced, 15-18 h; hit rate 3.8% among 220,000; inhibition, % at 10 µM; AID 2732;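 active = compounds that reduced the stress-induced luciferase reporter signal by more than about 70% of percent inhibition, limit read from the data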;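 also: 0% = tunicamycin plus vehicle and 100% = wells without tunicamycin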
# KKLEB cytotox: reduces viability of KKLEB cystic fibrosis airway cells | KKLEB CF airway cells viability, ATPlite luminescence, overnight; active compounds read low; cells stimulated with P. aeruginosa culture filtrate | activity change (cytotoxicity), % at 5 µM | hit rate 0.36% among 360,000 | AID 602141;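 active = corrected activity change at or below -50% at 5 µM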
# CF NFkB block: cystic fibrosis NF-kB activation inhibition. hit rate 0.86% among 360,000. KKLEB NF-kB-GFP reporter, PAF-induced, GFP fluorescence overnight. inhibition, % at 5 µM. AID 588850;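 active = at least 50% inhibition at 5 µM, scaled per plate between neutral and stimulator controls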;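 also: PAF is a Pseudomonas aeruginosa culture filtrate used as stimulus; plate controls were PAF-stimulated DMSO wells for no effect and unstimulated DMSO wells for full effect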
# HIF-2a block: blocks HIF-2a reporter activity; 786-0 RCC cells HIF-2a reporter, luciferase luminescence, overnight; inhibition, % at 18.8 µM; hit rate 0.72% among 360,000;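 active = inhibition of the luminescence signal of 40% or more relative to plate controls, in a single-dose primary screen at 18.75 µM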
# MITF TRPM1 inh: inhibitors of MITF-driven TRPM1 promoter in melanoma cells. SK-MEL-5 TRPM1 promoter luciferase, 24 h. inhibition, % at 12.5 µM. hit rate 0.83% among 330,000;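 active = mean inhibition across replicates of 60% or more, whatever share of single replicates reaches that level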
# Peg3 promoter: Peg3 promoter activity inhibition. HeLa PEG-Prom luciferase reporter, luminescence, overnight. inhibition, % at 20 µM. hit rate 1.7% among 360,000;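 active = inhibition of at least 50% at 20 µM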
# Starred values were filed as active, the others as inactive; . = not tested or not shown.
SMILES,CHOP inhibitor,KKLEB cytotox,CF NFkB block,HIF-2a block,MITF TRPM1 inh,Peg3 promoter
Cc1c(-c2cccc(Cl)c2)nc2ccccc2c1C(=O)OCC(=O)Nc1ccc2c(c1)OCO2,78.5*,4.7,-25.9,-30.2,2.4,49.0
COc1ccc(N2C(=O)C(Cl)=C(N3CCN(Cc4ccccc4)CC3)C2=O)cc1,78.3*,10.0,-10.6,7.7,15.4,-2.2
CSc1nc(N)nc(SCCS(=O)(=O)c2ccc(Cl)cc2)c1C#N,51.5,-65.3*,23.8,-3.8,2.1,32.7
COc1cccc(/C=N/Nc2nc(Nc3ccccc3)nc(-n3nc(C)cc3C)n2)c1O,87.2*,-11.7,-19.6,-93.8,29.3,32.3
CC(OC(=O)CN(C)S(=O)(=O)c1ccc(Cl)cc1)C(=O)Nc1cccc(Cl)c1 (stereo unspecified),82.8*,8.1,-0.1,2.8,1.6,7.4
O=C(CCN1C(=O)/C(=C/c2ccccc2Cl)SC1=S)NNC(=O)c1cccnc1,22.3,-10.4,6.6,-10.0,10.5,0.0
N#CC1=C(N)NC(SCC(=O)Nc2ccc(Br)cc2)=C(C#N)C12CCCCC2,73.1*,-18.6,7.7,28.1,-4.3,45.0
Cc1cccc(C(=O)NC(=S)NNC(=O)Cc2ccccc2)c1,20.2,1.0,-0.7,-0.2,-1.7,10.6
CCCSc1nc2c(c(=O)[nH]c(=O)n2C)n1Cc1ccc(C)cc1,81.3*,-5.2,-14.0,12.1,1.4,55.0*
Nc1ccccc1Sc1c[nH]c2ccccc12,.,6.8,-16.6,-98.8,16.8,-21.5
COc1ccc(C(=O)C2CCCN(Cc3cccc4c3OCO4)C2)cc1OC (stereo unspecified),-2.3,-1.0,4.7,26.4,12.7,2.9
CCc1cc2cc(C)c(C)cc2nc1SCC(=O)Nc1cc(C)on1,88.6*,-35.2,31.2,5.0,2.9,20.3
CC(C)CCNC(=O)CCc1nnc(COc2ccccc2)o1,3.8,5.7,-3.4,-17.0,1.9,-17.1
N#CC(C#N)=C(Nc1ccc(F)cc1)SCc1cccc(Br)c1,71.5*,-41.8,51.3*,-32.9,62.7*,20.6
COCCN=c1scc(-c2ccccc2)n1/N=C/c1c[nH]c2ccccc12,72.7*,11.3,11.5,-142.0,-12.3,-90.3
Cc1ccc(-n2ncc(C(=O)Nc3cc(Cl)cc(Cl)c3)c2C2CCNCC2)cc1C,3.0,-41.6,37.1,-15.1,85.5*,59.5*
COc1cccc2sc(NN)nc12,-5.6,11.8,1.2,-41.2,11.0,-13.1
Cc1cc(C)c2nc(SCC(=O)NC(=O)c3cccn3C)cc(C)c2c1,-19.8,3.9,-17.8,9.2,7.3,-43.1
CCN(CCNCC(O)COCc1ccc(Cl)cc1)c1cccc(C)c1 (stereo unspecified),83.4*,2.2,-13.3,6.1,-0.9,103.2*
Cc1ccc(N2C(=O)CC(Cc3ccc(Cl)cc3)C2=O)cc1 (stereo unspecified),.,3.7,-9.8,18.8,0.1,9.1
CC(C)CC[n+]1ccccc1/C=C/c1ccc(N(C)C)cc1,.,-14.8,-40.9,6.4,73.0*,47.5
COc1cccc(CN2CCC2(C)C(=O)Nc2cccc3cccnc23)c1OC (stereo unspecified),.,11.9,-1.6,3.6,.,16.1
CCOC(=O)c1sc(NC(=O)CN2C(=O)C3CC=CCC3C2=O)nc1C (stereo unspecified),.,2.1,11.5,15.4,1.4,88.5*
Cn1ccnc1C(=O)c1cc(SCC(=O)NC2CC2)nc2ccccc12,7.4,9.7,-14.2,3.8,5.7,-3.1
O=C(NCCN1CCOCC1)c1ccc2c(c1)N(Cc1cccc(F)c1)C(=O)c1ccccc1S2,26.4,-2.7,19.2,26.0,1.6,18.5
SMILES,CHOP inhibitor,KKLEB cytotox,CF NFkB block,HIF-2a block,MITF TRPM1 inh,Peg3 promoter
Cc1ccc(OCCN(C)C(=O)C2CCC(=O)N(CC3CCCCC3)C2)cc1 (stereo unspecified),.,12.6,-27.3,-5.6,-4.3,5.9
O=C(NCc1ccccc1)C(c1ccc(-c2ccccc2)cc1)N1CCN(CCN2CCOCC2)CC1 (stereo unspecified),.,.,.,-2.3,.,.
CNC[C@H](CC1CCCCC1)NC[C@H](CO)NCC1(c2ccccc2)CC1,.,-11.0,-7.5,2.6,65.8*,-19.2
COc1cc(CNc2ccc(O)cc2)cc(Br)c1OCc1ccccc1F,87.1*,-7.8,-16.8,-15.4,12.4,-18.9
O=C(O)CCN1CCN(S(=O)(=O)c2ccc3ccccc3c2)CC1,.,4.6,-4.0,20.7,-5.8,16.4
C[C@@H]1CCCCCCCCC(=O)OCCN[C@H](C)CCCCCCCCC(=O)OCCN[C@H](C)CCCCCCCCC(=O)OCCN1,.,-22.0,14.7,13.2,64.1*,-14.7
Cc1ccc(-n2[nH]c(C)c(/C=N/c3ccccn3)c2=O)cc1,15.7,10.2,-9.8,-21.0,-3.4,-5.4
Cc1nc2scc(-c3ccc(C(C)(C)C)cc3)c2c(=O)n1N,76.4*,-10.3,17.8,-19.0,-12.5,21.7
CCC(Oc1ccccc1)C(=O)Nc1ccc(C)c(S(=O)(=O)N2CCOCC2)c1 (stereo unspecified),.,-8.9,-14.4,22.1,3.3,8.7
Cc1cc(C)cc(OCC(=O)N/N=C/c2ccc([N+](=O)[O-])o2)c1,-90.5,9.9,-9.0,-11.9,66.5*,1.4
Cc1c(N)cc2c(c1N)C(C)(C)CC2(C)C,.,-8.1,-1.9,10.5,6.9,4.0
Cc1ccc(COC(=O)c2cc([N+](=O)[O-])ccc2N2CCOCC2)cc1,.,-24.1,49.9,28.4,32.8,22.7
COc1ccc(NC(=S)N(CCN(C)C)C(C)c2ccncc2)cc1Cl (stereo unspecified),-6.2,4.7,-6.6,2.7,-5.0,54.3*
COc1ccc(/C=N/NC(=O)Nc2cccc3nsnc23)c(OC)c1,47.3,-0.8,14.2,24.5,-15.0,-4.7
CCOc1cc(/C=C2\C(=O)ON=C2c2ccccc2)cc(Br)c1O,.,2.2,34.5,78.7*,27.5,34.9
Nc1ccccc1C=C1Cc2ccccc2C1=O,.,-7.2,-58.7,-211.2,-8.6,-243.6
CCC1Sc2ccc(S(=O)(=O)CCC(=O)Nc3cccc(Br)c3)cc2NC1=O (stereo unspecified),.,9.2,-1.8,5.1,-3.1,11.1
O=c1[nH]c(CSc2nc3ccccc3[nH]2)nc2c1cnn2-c1ccccc1,55.6,6.8,-4.7,8.6,-12.2,7.2
CC(C)N1C(=O)/C(=C\c2nc3ccccc3c(=O)n2-c2ccccc2)c2ccccc21,14.8,2.7,-31.5,87.0*,24.0,36.5
S=C(NCc1ccco1)N1CCN(c2ccccn2)CC1,5.9,5.1,-5.4,10.3,-10.5,17.8
